Screens deposited in PubChem BioAssay by several laboratories.
Sampled rows, rich in hits. Any-hit rate of the full collection: about 1.3%.
CCHF vOTU inh-1 – CCHFV vOTU protease inhibition | Pep-AMC fluorescence | inhibition, % at 11.5 µM | 370,000 compounds, 0.55% hits
PriA SSB inh – K. pneumoniae PriA-SSBct interaction inhibition. AlphaScreen SSBct-PriA binding, biotinylated peptide. inhibition, % at 33 µM. 430,000 compounds, 0.6% hits; in the data active = inhibition mostly above about 37%, no sharp cut-off; inactive = mostly below about 20%
DUSP3 inh – DUSP3 (human) phosphatase inhibition; recombinant VHR phosphatase, pNPP absorbance; inhibition, % at 13.3 µM; 290,000 compounds, 0.52% hits; in the data active = inhibition above about 50%
Target sequence (P51452 whole entry, looked up): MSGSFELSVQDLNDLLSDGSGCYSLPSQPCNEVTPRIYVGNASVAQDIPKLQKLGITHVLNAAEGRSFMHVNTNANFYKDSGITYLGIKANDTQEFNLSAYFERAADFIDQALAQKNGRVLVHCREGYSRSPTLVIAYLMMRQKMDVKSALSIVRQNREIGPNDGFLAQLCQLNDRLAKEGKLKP
Mtb hypoxia inh – inhibitors of hypoxia-regulated fluorescent reporter in Mycobacterium tuberculosis; M. tuberculosis hypoxia-regulated fluorescent reporter, fluorescence; fluorescence inhibition, % (test concentration not listed); 300,000 compounds, 0.1% hits; AID 1159583; in the data active = fluorescence inhibition mostly above about 23%, no sharp cut-off; inactive = mostly below about 17%
3CLpro inhibitor – SARS-CoV 3CLpro protease inhibition. recombinant SARS-CoV 3CLpro, quenched FRET peptide cleavage. inhibition, % at 6 µM. 290,000 compounds, 0.14% hits. AID 1706; in the data active = inhibition above about 12%
CCHF vOTU inh-2 – confirmation of CCHF virus vOTU protease inhibitors; shares compounds with CCHF vOTU inh-1; Recombinant CCHFV vOTU, Pep-AMC fluorescence; inhibition, % at 11.5 µM; 1,900 compounds, 17% hits
Hits are given with their value; n = inactive; x = no result given. Cut-off read from the data, not from the text of the source, unless noted: active = inhibition above about 30%; inactive = the rest.

SMILES | CCHF vOTU inh-1 | PriA SSB inh | DUSP3 inh | Mtb hypoxia inh | 3CLpro inhibitor | CCHF vOTU inh-2
C=CCn1c(SCC(=O)c2[nH]c(C)c(C(=O)OCC)c2C)nc2sc3c(c2c1=O)CCC3 | x | n | x | x | x | x
CC(C)c1ccc(OCC(=O)Nc2cccc(C(=O)Nc3ccccc3C(=O)O)c2)cc1 | 31.4 | n | n | n | n | n
C=CCN=C1NC(c2cccc(Cl)c2)C(C(=O)OC)=C(C)N1Cc1cccc(C(F)(F)F)c1 (stereo not given) | 30 | x | x | x | x | n
CCCCc1ccc(NC(=O)c2ccc(=O)[nH]n2)cc1 | x | n | x | x | x | x
Cc1ccc(C(=O)N2CCNC(=O)C2(C)C)cc1 | x | n | x | x | x | x
O=C(NCC(=O)N(c1ccccc1)C(C(=O)NC1CCCC1)c1ccncc1)c1cccs1 (stereo not given) | n | n | n | n | n | x
O=C(Nc1ccc2c(c1)CN(C(=O)C1CC1)CC2)c1ccc(F)c(F)c1 | x | n | x | x | x | x
Cn1c(=O)c2c(SCC(=O)Nc3ccc(Cl)c(Cl)c3)ccnc2n(C)c1=O | x | n | x | x | x | x
CC1=C(C(=O)N2CCOCC2)CC(CC(=O)NCCCCc2ccccc2)C(=O)N1Cc1ccc(C(C)(C)C)cc1 (stereo not given) | 32.1 | x | x | x | x | n
CCCCOCCCNC(=O)C[C@H]1C[C@@]2(C(=O)OC)C(=C[C@H](C(C)(C)C)O[C@@H]2C)N(Cc2ccc3c(c2)OCO3)C1=O | 37 | x | x | x | x | n
CCCN(CC(=O)Nc1cccc(Br)c1)CC(=O)Nc1ccc(F)c(F)c1F | 36.5 | n | n | n | n | n
CCc1cc(-c2cnnn2Cc2ccccc2)ccc1-c1cn(CC(C)C)nn1 | 29.6 | x | x | x | x | n
Cc1ccc(S(=O)(=O)N2CCOCC2)cc1NC(=O)CNCc1ccccc1Cl | n | n | x | n | x | x
COc1ccccc1CN(C)CC(=O)Nc1cccc(S(=O)(=O)N2CCCC2)c1 | n | n | x | n | x | x
CCn1nccc1C(=O)N(Cc1cccnc1)c1nc2c(C)ccc(Cl)c2s1 | x | n | x | x | x | x
O=C(CNS(=O)(=O)c1ccccc1F)NC1CCN(c2nccs2)CC1 | x | n | x | x | x | x
O=S(=O)(N[C@H](c1cccnc1)C1CCOCC1)c1ccc(-n2cccn2)cc1 | x | n | x | x | x | x
COc1ccc(C(=O)C2CCCN(C(=O)c3cccc(N4CCCC4=O)c3)C2)cc1OC (stereo not given) | 35 | n | n | n | n | n
Cc1ccc(O)c2ncccc12 | x | n | x | x | x | x
O=C1C=CC(=O)c2c(O)c(CO)c(CO)c(O)c21 | 77.7 | n | x | x | x | 69.3
CN(C)c1ccc(O[C@H]2CCN(S(=O)(=O)c3cccnc3)C2)nn1 | x | n | x | x | x | x
COC(=O)c1c(C)oc2c1cc(NS(=O)(=O)c1ccc(C(=O)O)cc1)c1ccccc12 | 38 | n | n | n | n | n
O=C(O)c1ccc(NC2=C(N3CCOCC3)C(=O)c3ccccc3C2=O)cc1 | 56.9 | n | n | n | n | n
Cc1ccc(Cn2ccc(=O)c(OCc3c(Cl)cccc3Cl)c2C)cc1 | 30.3 | n | n | 67.5 | n | n
Cc1cc(Br)cn2c(Cc3ccccc3C(F)(F)F)c(-c3ccco3)nc12 | 30 | x | x | x | x | n
SMILES | CCHF vOTU inh-1 | PriA SSB inh | DUSP3 inh | Mtb hypoxia inh | 3CLpro inhibitor | CCHF vOTU inh-2
O=C(CCCc1ccccc1)NCc1ccc(C(O)c2cccs2)s1 (stereo not given) | x | n | x | x | x | x
CC(C)C[C@H](NC(=O)c1nc[nH]c1C(=O)NCCCCCNC(=O)OC(C)(C)C)C(=O)OCc1ccccc1 | 30.3 | n | n | x | n | n
O=C(Nc1ccc(-n2nnn(CC(=O)N3CCOCC3)c2=O)cc1)c1c(F)cccc1F | x | n | x | x | x | x
Cc1ccc(Cl)c2sc(N(CC3CCCO3)C(=O)c3ccn(C)n3)nc12 (stereo not given) | x | n | x | x | x | x
O=C(NC(c1ccc(F)cc1)c1ccc2ccccc2n1)C1CCN(CCOc2ccc(F)cc2)CC1 (stereo not given) | 32 | x | x | x | x | n
N#Cc1cccc(C(=O)N2CCSC2c2ccc(C(F)(F)F)cc2)c1 (stereo not given) | x | n | x | x | x | x
CC(=O)N(C1=C(N2CCOCC2)C(=O)c2ccccc2C1=O)c1ccc(C(=O)O)cc1 | 52.2 | n | n | n | n | 36.3
CN(Cc1ccco1)S(=O)(=O)c1ccc(C(=O)Nc2nc(-c3ccc(Cl)s3)cs2)cc1 | x | n | x | x | x | x
COC1=C(Nc2ccc(OC)cc2)C(=O)c2ccccc2C1=O | 59 | n | n | n | n | n
O=C1C2C3C=CC(c4ccccc4)(C2C(=O)N1c1cccc(Cl)c1)C1C(=O)N(c2cccc(Cl)c2)C(=O)C31 (stereo not given) | 38 | n | n | n | n | n
COc1ccc(CC(=O)NCCc2ccc(N3CCCC3)cc2)cc1 | x | n | x | x | x | x
CC(C)C[C@@H](COCc1ccc(F)cc1)N1CCN(C(=O)c2cccc(C(F)(F)F)c2)CCC1=O | 30.9 | x | x | x | x | n
CC(C)(C)c1cc[n+](C2=C([O-])c3ccccc3C(=O)/C2=N\S(=O)(=O)c2cccs2)cc1 | 77.4 | x | n | n | n | 70.0
